Screens: PubChem, Broad Institute
DENV2 CPE rescue: inhibitors of DENV2 cytopathic effect, primary screen, cell-based, plate reader, single concentration | CPE inhibition, % at 9.99 µM | DENV2-infected cells, cytopathic effect rescue | 350,000 tested, 1.7% active; in the data active = CPE inhibition above about 20%, passing the limit was not always enough; tested in BHK-21 cells;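 note: 0% = median of neutral control wells and 100% = median of positive control wells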
PGC1a acetyl inh: inhibitors of PGC1a acetylation signal, primary screen, cell-based, U2OS, AlphaScreen, inhibitor mode | AlphaScreen anti-acetyl-lysine; with virally co-expressed GCN5 acetyltransferase | 350,000 tested, 0.17% active | AID 651687, 2012 | inhibition, % at 15.6 µM;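 active = every replicate shows inhibition of at least 40%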;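 note: 0% = neutral control wells and 100% = positive control wells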
Ecoli rRNA inh: reduced GFP signal of wild-type E. coli, primary screen, bacterial rRNA inhibitor project, GFP/RFP fluorescence, OD600, single point; E. coli WT GFP vs humanized-ribosome RFP mutants, 24 h; hits give low values; DMSO median 0, no signal -100; 350,000 tested, 1.6% active; GFP signal change (wild-type ribosome), % (no concentration beside the values); AID 720706, 2013;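 active = significant combined selectivity score with lowered wild-type GFP, culture density cut under 30%, mutant RFP and density less affected; inactive = any of these conditions unmet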
ERAP1 HTS inh: human ERAP1 aminopeptidase inhibitors, primary screen, biochemical, single point, plate reader. inhibition, % at 10.7 µM. recombinant ERAP1, Leu-AMC fluorescence, 60 min. 340,000 tested, 0.15% active. Endoplasmic reticulum aminopeptidase 1 (Homo sapiens), Q9NZ08. AID 652197, 2013;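 active = mean replicate inhibition of at least 30%, or all replicates individually reaching that 30% level; inactive = mean below 30% and not every replicate reaching it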;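 note: 0% = neutral control wells and 100% = L-leucinethiol positive control wells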
Target sequence (Q9NZ08 whole entry, looked up): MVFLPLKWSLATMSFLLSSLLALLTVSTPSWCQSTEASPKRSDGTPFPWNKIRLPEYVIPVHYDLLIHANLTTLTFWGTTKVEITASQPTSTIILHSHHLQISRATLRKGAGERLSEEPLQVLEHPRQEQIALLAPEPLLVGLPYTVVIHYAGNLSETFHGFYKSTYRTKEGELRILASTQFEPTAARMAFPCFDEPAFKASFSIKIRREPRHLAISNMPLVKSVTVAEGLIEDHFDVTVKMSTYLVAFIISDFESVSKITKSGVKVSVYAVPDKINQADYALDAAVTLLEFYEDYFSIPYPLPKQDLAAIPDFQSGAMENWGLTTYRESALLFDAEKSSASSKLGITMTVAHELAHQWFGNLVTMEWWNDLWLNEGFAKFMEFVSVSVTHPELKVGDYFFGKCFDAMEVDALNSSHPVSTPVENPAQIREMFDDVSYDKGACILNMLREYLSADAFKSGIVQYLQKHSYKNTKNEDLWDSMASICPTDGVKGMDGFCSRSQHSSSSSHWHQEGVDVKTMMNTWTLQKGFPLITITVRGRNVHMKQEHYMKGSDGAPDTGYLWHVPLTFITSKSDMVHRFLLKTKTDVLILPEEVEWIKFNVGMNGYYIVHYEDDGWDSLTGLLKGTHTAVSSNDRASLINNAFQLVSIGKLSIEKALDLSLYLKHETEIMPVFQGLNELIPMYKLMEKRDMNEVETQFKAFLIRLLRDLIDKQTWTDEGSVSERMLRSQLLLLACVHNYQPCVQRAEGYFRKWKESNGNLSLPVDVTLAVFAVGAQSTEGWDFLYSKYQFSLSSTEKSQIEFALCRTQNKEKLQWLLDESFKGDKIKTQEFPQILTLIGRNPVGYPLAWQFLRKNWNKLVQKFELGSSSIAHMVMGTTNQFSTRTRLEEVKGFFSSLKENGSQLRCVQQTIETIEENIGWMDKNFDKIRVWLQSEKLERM
INS-1E GSIS act: GLuc luminescence reporter in INS-1E cells, primary screen for activators of glucose-dependent secretion of insulin; INS-1E GLuc reporter insulin secretion, 2-3 h; activation, % at 16.6 µM; 370,000 tested, 0.61% active; AID 743287, 2014;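 active = lowest replicate activation of at least 40%, so every replicate reaches that level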;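 note: 0% = median of neutral control wells and 100% = median of IBMX positive control wells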
CaV13 FRET inh: Primary screen for inhibitors of IQ motif and Ca2+-dependent inactivation inhibitor domain binding in CACNA1D, Förster resonance energy transfer in living cells, … | HEK cells, CFP/YFP FRET ICDI-IQ, plate reader, 10 min; percent FRET-ratio fall versus neutral wells | inhibition, % at 12.3 µM | 340,000 tested, 0.098% active;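 active = mean replicate inhibition of at least 30% and at least 1% of replicates passing that level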;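 note: 0% = median of the neutral control wells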
An asterisk follows results filed as active. An excerpt weighted towards active compounds, which were near 3.2% of everything screened.

How did CCc1ccc(OCC(=O)NC(NC(=S)Nc2ccccc2)C(Cl)(Cl)Cl)cc1 (stereo not drawn) do in these assays?
PGC1a acetyl inh: -19; INS-1E GSIS act: 199*; CaV13 FRET inh: -6

What do the screens show for `O=C(C[C@H]1CC[C@@H](NS(=O)(=O)c2cccc(F)c2)[C@H](CO)O1)N1CCCCC1`?
DENV2 CPE rescue: 25*; PGC1a acetyl inh: -1; Ecoli rRNA inh: 2; ERAP1 HTS inh: -3; INS-1E GSIS act: 5

How did Cc1noc(C)c1S(=O)(=O)Nc1ccc2c(c1)C(=O)N([C@@H](C)CO)C[C@@H](C)[C@@H](CN(C)CC1CCCCC1)O2 do in these assays?
DENV2 CPE rescue: 9; PGC1a acetyl inh: -3; Ecoli rRNA inh: 2; ERAP1 HTS inh: 0; INS-1E GSIS act: 9

Results for COc1ccc(C(=O)OCC(=O)c2c(N)n(C)c(=O)n(C)c2=O)c(OC)c1OC ?
DENV2 CPE rescue: -5; PGC1a acetyl inh: 7; Ecoli rRNA inh: 0; ERAP1 HTS inh: 0; INS-1E GSIS act: 45*; CaV13 FRET inh: -5

Results for O=C(Nc1ccc(-c2ccco2)cc1)C1CCCN(Cc2ccco2)C1 (stereo not drawn) ?
DENV2 CPE rescue: 6; PGC1a acetyl inh: 11; Ecoli rRNA inh: 6; ERAP1 HTS inh: -2; CaV13 FRET inh: 37*

How did Cc1ccc2nc(N(CCCN(C)C)C(=O)c3ccc4c(c3)CCCC4)sc2c1 do in these assays?
PGC1a acetyl inh: -4; INS-1E GSIS act: 4; CaV13 FRET inh: -3

How did COc1ccccc1NC(=O)N1C[C@H](O)COC[C@@H]2O[C@H](CC(=O)NCCc3ccccc3)CC[C@H]21 do in these assays?
DENV2 CPE rescue: -7; PGC1a acetyl inh: 12; Ecoli rRNA inh: -3; ERAP1 HTS inh: -2; INS-1E GSIS act: 0

How did Cc1cccc(S(=O)(=O)N[C@H]2CC[C@H](CCNC(=O)CCN3CCCCC3)O[C@@H]2CO)c1 do in these assays?
DENV2 CPE rescue: 3; PGC1a acetyl inh: 11; Ecoli rRNA inh: -1; ERAP1 HTS inh: 1; INS-1E GSIS act: -2

How did Cc1ccc(NC(=S)NC(=O)C2CCC2)cc1C do in these assays?
DENV2 CPE rescue: 69*; Ecoli rRNA inh: 3; ERAP1 HTS inh: -3; INS-1E GSIS act: -16; CaV13 FRET inh: -5

Results for C[C@@H]1CN([C@@H](C)CO)C(=O)c2cc(NC(=O)CCCCCC(=O)Nc3ccccc3N)ccc2O[C@H]1CN(C)C(=O)Nc1ccc2c(c1)OCO2 ?
DENV2 CPE rescue: 16; PGC1a acetyl inh: 10; Ecoli rRNA inh: -4; ERAP1 HTS inh: -2; INS-1E GSIS act: 12

Results for Cc1ccc(C(=O)NNC(=O)c2ccc3ccccc3c2O)cc1 ?
DENV2 CPE rescue: -3; PGC1a acetyl inh: -17; Ecoli rRNA inh: -27*; ERAP1 HTS inh: -2; INS-1E GSIS act: -12; CaV13 FRET inh: -2

What do the screens show for `CNC(=S)N(CCc1c(C)[nH]c2ccc(OC)cc12)Cc1ccco1`?
DENV2 CPE rescue: 12; PGC1a acetyl inh: -3; Ecoli rRNA inh: -23*; ERAP1 HTS inh: 1; INS-1E GSIS act: -13; CaV13 FRET inh: -19

Results for CCC(=O)N(CCC(c1ccco1)C(C)C)Cc1ccccc1 (stereo not drawn) ?
DENV2 CPE rescue: 1; PGC1a acetyl inh: -9; Ecoli rRNA inh: -39*; ERAP1 HTS inh: 7; INS-1E GSIS act: -4; CaV13 FRET inh: -4

How did CCCN1C[C@@H](C)[C@H](OC)CN(C)C(=O)c2ccc(NS(=O)(=O)c3ccccc3)cc2OC[C@@H]1C do in these assays?
DENV2 CPE rescue: 37*; PGC1a acetyl inh: 6; Ecoli rRNA inh: 2; ERAP1 HTS inh: -1; INS-1E GSIS act: 1

What do the screens show for `Cc1c(C(=O)O)oc2ccc(S(=O)(=O)NC3CCCCCCC3)cc12`?
DENV2 CPE rescue: 5; Ecoli rRNA inh: -29*; ERAP1 HTS inh: -1; INS-1E GSIS act: -1; CaV13 FRET inh: -4

Results for COc1ccc2c(c1)NC(C)(C)C=C2C ?
DENV2 CPE rescue: 12; PGC1a acetyl inh: 5; Ecoli rRNA inh: -9; ERAP1 HTS inh: 0; INS-1E GSIS act: 4; CaV13 FRET inh: -6

What do the screens show for `COc1cccc(NC(=O)N[C@@H]2C=C[C@@H](CC(=O)N3CCN(C)CC3)O[C@@H]2CO)c1`?
DENV2 CPE rescue: -3; Ecoli rRNA inh: 1; ERAP1 HTS inh: -3; INS-1E GSIS act: 8

Results for CCNc1ccc(C(=O)OCC(=O)NC(=O)NCC(C)C)cc1[N+](=O)[O-] ?
DENV2 CPE rescue: 10; PGC1a acetyl inh: -1; Ecoli rRNA inh: 5; ERAP1 HTS inh: 3; INS-1E GSIS act: -1; CaV13 FRET inh: -6

How did C[C@H](NC(=O)C[C@@H]1C[C@H]2c3cc(NC(=O)NC4CCCC4)ccc3O[C@H]2[C@H](CO)O1)c1ccccc1 do in these assays?
DENV2 CPE rescue: 27*; PGC1a acetyl inh: -3; Ecoli rRNA inh: -9; ERAP1 HTS inh: -2; INS-1E GSIS act: 30

How did O=C(c1cccc(F)c1)N1CC2(C1)[C@H](c1ccccc1)[C@H](CO)N2C(=O)C1CC1 do in these assays?
DENV2 CPE rescue: 34*; PGC1a acetyl inh: 6; Ecoli rRNA inh: -5; ERAP1 HTS inh: 1; INS-1E GSIS act: 10

What do the screens show for `COC(=O)CSc1ncnc2scc(-c3ccccc3)c12`?
DENV2 CPE rescue: inconclusive; PGC1a acetyl inh: 0; Ecoli rRNA inh: -50; INS-1E GSIS act: 60*; CaV13 FRET inh: -3

What do the screens show for `Cc1cc(OCC(=O)NC(Cc2ccc(Cl)cc2)C(=O)O)c2c(C)cc(=O)oc2c1` (stereo not drawn)?
DENV2 CPE rescue: -2; PGC1a acetyl inh: 10; ERAP1 HTS inh: 15; INS-1E GSIS act: -6

Results for CC(C)C#Cc1ccc2c(c1)O[C@H](CN(C)C(=O)Cc1ccccn1)[C@@H](C)CN([C@@H](C)CO)S2(=O)=O ?
DENV2 CPE rescue: -11; PGC1a acetyl inh: 3; Ecoli rRNA inh: -2; ERAP1 HTS inh: -2; INS-1E GSIS act: -2

What do the screens show for `C[C@H](CO)N1C[C@H](C)[C@@H](CN(C)C(=O)c2ccc3c(c2)OCO3)Oc2cc(-c3ccncc3)ccc2S1(=O)=O`?
DENV2 CPE rescue: 2; PGC1a acetyl inh: 3; Ecoli rRNA inh: -2; ERAP1 HTS inh: 0; INS-1E GSIS act: 10

What do the screens show for `O=C1CN(C(=O)c2ccc(Cl)c(S(=O)(=O)N3CCc4ccccc43)c2)c2ccccc2N1`?
DENV2 CPE rescue: -9; PGC1a acetyl inh: 3; Ecoli rRNA inh: -35*; ERAP1 HTS inh: 2; INS-1E GSIS act: -26; CaV13 FRET inh: -5

How did COc1ccc(NC(=O)N(C)C[C@H]2OCCCC[C@H](C)Oc3ccc(NS(C)(=O)=O)cc3C(=O)N([C@@H](C)CO)C[C@H]2C)cc1 do in these assays?
DENV2 CPE rescue: -6; PGC1a acetyl inh: 18; Ecoli rRNA inh: 2; ERAP1 HTS inh: -2; INS-1E GSIS act: 7
